Shown are actives, neighbours in structure and some others; about 3.1% of the full set was active somewhere.
HIF-2a block = HIF-2a reporter inhibitors, primary screen, luminescence, 786-0 RCC cells; 786-0 RCC cells HIF-2a reporter, luciferase luminescence, overnight; inhibition, % at 18.8 µM; 360,000 compounds, 0.72% hits;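 active = inhibition of the luminescence signal of 40% or more relative to plate controls, in a single-dose primary screen at 18.75 µM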
CF NFkB block = inhibitors of PAF-induced NF-kB signaling, primary screen, cell-based, GFP fluorescence, uHTS; KKLEB NF-kB-GFP reporter, GFP fluorescence overnight; inhibition, % at 5 µM; 360,000 compounds, 0.86% hits; AID 588850, 2011;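 active = at least 50% inhibition at 5 µM, scaled per plate between neutral and stimulator controls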;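 also: PAF is a Pseudomonas aeruginosa culture filtrate used as stimulus; plate controls were PAF-stimulated DMSO wells for no effect and unstimulated DMSO wells for full effect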
Peg3 prom inh-1 = Peg3 promoter-driven luciferase inhibitors, primary screen, cell-based, HeLa, luciferase luminescence | inhibition, % at 20 µM | 360,000 compounds, 1.7% hits | HeLa PEG-Prom luciferase reporter, overnight;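 active = inhibition of at least 50% at 20 µM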
PPC-1+TRAIL kill = compounds killing PPC-1 cancer cells with TRAIL present, primary screen, TRAIL potentiator project, ATPLite luminescence, uHTS; cell killing (% activity), % at 4 µM or 5 µM; 220,000 compounds, 0.41% hits; AID 1443, 2008; PPC-1 cells + TRAIL, ATPLite viability luminescence;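 active = cell killing above 50% in the first pass at 4 µM, then a duplicate retest at 5 µM averaging 50% or more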;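 also: plate controls were cells with TRAIL plus DMSO for no effect and medium-only wells lacking cells for full effect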
KKLEB tox = cytotoxicity in KKLEB CF airway cells, primary screen, cytotoxicity control for CF NF-kB inhibitor project, cell-based, uHTS, fluorescence assay plates; KKLEB CF airway cells viability, ATPlite luminescence, overnight; hits give low values; cells stimulated with P. aeruginosa culture filtrate; activity change (cytotoxicity), % at 5 µM; 360,000 compounds, 0.36% hits; AID 602141, 2011;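 active = corrected activity change at or below -50% at 5 µM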
TRAIL sens C8 = viability loss with TRAIL in NB7+C8 cells, primary screen, TRAIL sensitizer project, cell-based, ATPlite luminescence; inhibition (viability loss, TRAIL sensitization), % at 10 µM; 360,000 compounds, 1% hits; AID 624354, 2012;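 active = compounds causing at least 50% loss of cell viability in the single-dose screen, relative to plate controls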
PPC-1 tox = cytotoxicity in PPC-1 cells, confirmation, cytotoxicity control for TRAIL apoptosis potentiator project, cell-based, ATP content luminescence | shares compounds with PPC-1+TRAIL kill | 1,200 compounds, 50% hits | cytotoxicity, % at 5 µM | PPC-1 viability, ATPlite luminescence, overnight | AID 1447, 2008;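 active = reconfirmed compounds whose average cytotoxicity reaches 50% or more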;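 also: 0% = DMSO-treated cells and 100% = wells holding medium but no cells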
Peg3 prom inh-2 = Peg3 promoter reporter inhibitors, retest, confirmation, cell-based, HeLa, luciferase reporter, single concentration; inhibition, % at 20 µM; shares compounds with Peg3 prom inh-1; HeLa PEG-Prom luciferase reporter, luminescence, overnight; 1,300 compounds, 84% hits; AID 602417, 2012;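 active = at 20 µM dose, 40% or more inhibition averaged across four replicates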
CF NFkB inh conf = inhibitors of PAF-induced NF-kB signaling, retest, confirmation, cell-based, GFP fluorescence, single concentration. 1,300 compounds, 64% hits. AID 602472, 2012. shares compounds with CF NFkB block. KKLEB CF airway cells, overnight. inhibition, % at 5 µM; in the data active = inhibition above about 40%;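 also: stimulus PAF is a Pseudomonas aeruginosa filtrate and not platelet activating factor; plate controls were DMSO wells with stimulus for no effect and unstimulated DMSO wells for full effect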
Mdm2 MdmX conf = retested Mdm2-MdmX interaction blockers, confirmation, cell-based, luminescence, single concentration, set 2; shares compounds with HIF-2a block; SaOS-2 split-luciferase Mdm2/MdmX complementation; inhibition, % at 8 µM; 740 compounds, 99% hits; AID 504601, 2011;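 active = mean inhibition of the luminescence signal across two replicates at or above 26 percent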
Target sequence (O15151 whole entry, looked up): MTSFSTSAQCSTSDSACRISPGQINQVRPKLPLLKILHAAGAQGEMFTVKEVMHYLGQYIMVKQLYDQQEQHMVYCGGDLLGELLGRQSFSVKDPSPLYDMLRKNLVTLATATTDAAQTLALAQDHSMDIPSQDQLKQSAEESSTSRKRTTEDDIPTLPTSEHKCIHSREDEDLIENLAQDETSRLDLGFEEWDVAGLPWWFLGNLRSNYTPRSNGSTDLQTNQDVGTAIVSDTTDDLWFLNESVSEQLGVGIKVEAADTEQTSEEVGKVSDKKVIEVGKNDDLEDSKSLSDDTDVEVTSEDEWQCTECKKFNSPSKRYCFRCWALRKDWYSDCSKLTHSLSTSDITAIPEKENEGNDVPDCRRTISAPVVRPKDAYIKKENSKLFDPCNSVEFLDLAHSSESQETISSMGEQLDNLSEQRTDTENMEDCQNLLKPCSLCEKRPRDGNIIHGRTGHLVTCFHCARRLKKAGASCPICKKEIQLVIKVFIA
Target sequence (Q00987 whole entry, looked up): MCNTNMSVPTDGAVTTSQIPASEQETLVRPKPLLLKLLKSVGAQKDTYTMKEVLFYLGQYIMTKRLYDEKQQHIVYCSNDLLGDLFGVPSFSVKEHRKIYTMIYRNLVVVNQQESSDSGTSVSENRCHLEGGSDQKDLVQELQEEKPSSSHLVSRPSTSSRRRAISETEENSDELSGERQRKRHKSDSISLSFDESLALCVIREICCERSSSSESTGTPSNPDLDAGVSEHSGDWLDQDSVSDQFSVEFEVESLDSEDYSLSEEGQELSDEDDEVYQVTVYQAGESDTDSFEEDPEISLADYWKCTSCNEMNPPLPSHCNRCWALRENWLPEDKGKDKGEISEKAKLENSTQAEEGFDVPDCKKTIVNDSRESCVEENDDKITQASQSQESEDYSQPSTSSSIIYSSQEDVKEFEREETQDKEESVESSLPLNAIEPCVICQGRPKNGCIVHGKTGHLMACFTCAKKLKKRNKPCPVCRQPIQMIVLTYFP
HIF-2a inh conf = HIF-2a reporter inhibitor retest, confirmation, luminescence, 786-0 RCC cells; inhibition, % at 18.8 µM; HIF-2a luciferase reporter luminescence, overnight; 1,800 compounds, 56% hits; AID 651580, 2012; shares compounds with HIF-2a block;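 active = mean inhibition across four replicates of at least 40 percent at the single tested concentration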
HIF-1a counter = HIF-1a luciferase reporter signal reduction – MiaPaCa-2 cells, single concentration, counter-screen for HIF-2a inhibitor project, confirmation | shares compounds with HIF-2a block | MiaPaCa-2 HIF-1a luciferase reporter, desferoxamine, overnight | inhibition, % at 18.8 µM | 1,800 compounds, 72% hits;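 active = mean inhibition of the reporter signal across four replicates at the single tested dose of 50% or more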
* hit, by the source's call; . = no result given.

SMILES | HIF-2a block | CF NFkB block | Peg3 prom inh-1 | PPC-1+TRAIL kill | KKLEB tox | TRAIL sens C8 | PPC-1 tox | Peg3 prom inh-2 | Mdm2 MdmX conf | HIF-2a inh conf | HIF-1a counter | others
COc1ccc(/C=C/c2nc3ccccc3n2C)cc1 | 49* | -7 | 68* | 93* | -53* | 88* | 92* | 78* | . | 89* | 91*
COc1ccccc1C1C2=C(N=C3SCC(=O)N31)c1ccccc1CC2 (configuration not stated) | 33 | 0 | 14 | 9 | 4 | 0 | . | . | . | . | .
CC[C@@]1(O)C(=O)OCc2c1cc1n(c2=O)Cc2cc3c(N)cccc3nc2-1 | 27 | 76* | 72* | 32 | -23 | 15 | 32 | . | 100* | . | .
Cc1ccc2oc(/N=C(\N)NC(=O)C(C)(C)C)nc2c1 | 81* | -20 | 82* | 83* | -61* | 86* | 83* | 85* | . | . | .
O=C(Nc1ccccn1)C1CCCN1S(=O)(=O)c1ccc(Cl)cc1 (configuration not stated) | 8 | -27 | 15 | . | 25 | -14 | . | . | . | . | .
COc1cc(/C=C(/C(=O)c2cccs2)c2nc3ccccc3[nH]2)cc(OC)c1O | 79* | 35 | 100* | 22 | -7 | 37 | 34 | . | 103* | 57* | 102*
C#CC(=O)N(c1ccc(OC)cc1OC)C(C(=O)NC1CCCC1)c1cccs1 (configuration not stated) | 96* | 94* | 101* | 97* | -93* | 93* | 96* | . | 102* | 99* | 106*
CC1=C(C(=O)N(C)C)CC(CC(=O)NCCCCc2ccccc2)C(=O)N1Cc1ccc(C(C)(C)C)cc1 (configuration not stated) | -8 | -17 | 17 | . | 15 | -9 | . | . | . | . | .
COc1ccc(CC(N)c2csc(NC(=O)c3cccs3)n2)cc1 (configuration not stated) | 2 | -8 | 13 | . | -30 | 30 | . | . | . | . | .
C/C(=N\Nc1cccc2cccnc12)c1ccc[nH]1 | -250 | -13 | -264 | 50 | -10 | 41 | 49 | . | . | . | .
Cc1ccc2nc(-c3ccc4c(c3)OCCO4)cn2c1 | 80* | -26 | 91* | 93* | -85* | 92* | 92* | 93* | 94* | . | .
Cc1ccccc1-c1nc(-c2ccccn2)no1 | 60* | -31 | 63* | 84* | -39 | 87* | 80* | 58* | . | 73* | 66*
CS(=O)(=O)c1ccc(C(=O)OCC(=O)NC23CC4CC(CC(C4)C2)C3)cc1[N+](=O)[O-] | 92* | 61* | 100* | -8 | -16 | -5 | -10 | . | . | 64* | 94* | CF NFkB inh conf=35
C#CC(=O)N(c1cc(OC)ccc1OC)C(C(=O)NC1CCCC1)c1cccs1 (configuration not stated) | 92* | 97* | 107* | 98* | -97* | 91* | 98* | . | 103* | 99* | 105*
CCOc1ccc(C2C(C#N)=C(N)SC(N)=C2C#N)cc1OCC | 2 | 5 | 14 | 5 | 2 | 18 | 9 | . | . | . | .
CC(C)Oc1cccc(NC(=O)C2(C)CCN2C(C)C)c1 (configuration not stated) | -2 | -3 | 7 | . | 11 | 3 | . | . | . | . | .
CCCCCc1ccc(OCCCC[n+]2ccc(C)cc2)c(CCCCC)c1 | 11 | 75* | 100* | 27 | -67* | 46 | 9 | . | 103* | . | .
CCNC(=O)CN(c1ccccc1)S(=O)(=O)c1ccc(Cl)cc1 | 20 | 22 | 11 | -4 | -5 | -4 | 1 | . | . | . | .
COc1cccc(C(=O)c2ccncc2C(=O)O)c1OC | 2 | -25 | -10 | . | 16 | -11 | . | . | . | . | .
Cc1csc(SCC(=O)Nc2ccc3[nH]c(=O)[nH]c3c2)n1 | 9 | 11 | 3 | . | 4 | 16 | . | . | . | . | .
C[n+]1c(-c2ccccc2)cc2c(=Cc3ccccc3)c3ccccc3n21 | 61* | 46 | 103* | . | -29 | 81* | . | 96* | . | 93* | 104*
COc1ccc(C(O)c2ncc(-c3cccc4ccccc34)[nH]2)cc1F (configuration not stated) | 2 | 4 | 28 | . | -6 | -6 | . | . | . | . | .
CC1CCN(c2ccccc2NC(=O)c2ccc(Br)o2)CC1 | 8 | 49 | 4 | . | -27 | 2 | . | . | . | . | .
CC(=O)c1c(C)[nH]c(C(=O)Nc2ccc(C)cn2)c1C | 46* | -25 | 49 | 69* | 5 | 73* | 66* | . | . | 60* | 56*
Cc1ccc(/C(N)=N/OC(=O)/C=C/c2ccccc2)cc1 | -170 | -20 | -181 | 29 | 6 | 37 | . | . | . | . | .
CCCCNC(=O)C1(C)CCN1C(=O)c1oc2ccccc2c1C (configuration not stated) | 7 | 13 | -6 | . | -5 | -6 | . | . | . | . | .
CCCCCc1ccc(OCCCC[n+]2cccc(C)c2)c(CCCCC)c1 | 95* | 58* | 97* | 21 | -47 | 21 | 27 | 97* | 102* | 33 | 106*
O=C(/C=C/c1ccccc1)Nc1cccc(C(=O)O)c1 | 87* | -4 | 85* | 64* | 3 | 81* | 61* | 77* | . | . | .
Oc1ccccc1N=Nc1nc(-c2ccccc2)c(-c2ccccc2)[nH]1 | 17 | 81* | 49 | 21 | 2 | -1 | 23 | . | 87* | . | .
CCN1C(=O)[C@H]2[C@@H](c3ccc(-c4ccc(Cl)c(Cl)c4)c(OC)c3)N3CCCC[C@@]3(C(=O)OC)[C@H]2C1=O | 15 | 25 | 32 | . | -6 | 9 | . | . | . | . | .

Bioassay records: PubChem BioAssay, Sanford-Burnham Center for Chemical Genomics
